# TROY signal inh = inhibitors of TROY-driven NF-kB signaling, primary screen, Q293 LMP1-TROYcd cells, NF-kB luciferase, uHTS | 360,000 compounds, 0.98% hits | Q293 LMP1-TROYcd NF-kB luciferase reporter, 4 h | inhibition, % at 10 µM;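 active = compounds whose plate-normalised and pattern-corrected inhibition of the luciferase reporter signal at the single screening dose is 50% or more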
# CF NFkB inh = inhibitors of PAF-induced NF-kB signaling, primary screen, cell-based, GFP fluorescence, uHTS. KKLEB NF-kB-GFP reporter, GFP fluorescence overnight. inhibition, % at 5 µM. 360,000 compounds, 0.86% hits;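 active = at least 50% inhibition at 5 µM, scaled per plate between neutral and stimulator controls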;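 note: PAF is a Pseudomonas aeruginosa culture filtrate used as stimulus; plate controls were PAF-stimulated DMSO wells for no effect and unstimulated DMSO wells for full effect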
# HIF-2a block = HIF-2a reporter inhibitors, primary screen, luminescence, 786-0 RCC cells. 786-0 RCC cells HIF-2a reporter, luciferase luminescence, overnight. inhibition, % at 18.8 µM. 360,000 compounds, 0.72% hits;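 active = inhibition of the luminescence signal of 40% or more relative to plate controls, in a single-dose primary screen at 18.75 µM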
# KKLEB tox = cytotoxicity in KKLEB CF airway cells, primary screen, cytotoxicity control for CF NF-kB inhibitor project, cell-based, uHTS, fluorescence assay plates; KKLEB CF airway cells viability, ATPlite luminescence, overnight; stronger effect = lower value; cells stimulated with P. aeruginosa culture filtrate; activity change (cytotoxicity), % at 5 µM; 360,000 compounds, 0.36% hits; AID 602141, 2011;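 active = corrected activity change at or below -50% at 5 µM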
# Peg3 prom inh = Peg3 promoter-driven luciferase inhibitors, primary screen, cell-based, HeLa, luciferase luminescence; HeLa PEG-Prom luciferase reporter, overnight; inhibition, % at 20 µM; 360,000 compounds, 1.7% hits;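 active = inhibition of at least 50% at 20 µM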
# TWEAK-Fn14 inh = inhibitors of TWEAK-Fn14 signaling, primary screen, luciferase reporter cells, uHTS | TWEAK-stimulated Fn14 reporter cells, luciferase luminescence, 8 h | inhibition, % at 10 µM | 360,000 compounds, 2% hits | AID 1159606, 2016; in the data active = inhibition above about 50%
# Active calls of the source: *; nt = no result given. A selection: hits, their analogues and other compounds. The true share with any hit is near 4%.
SMILES,TROY signal inh,CF NFkB inh,HIF-2a block,KKLEB tox,Peg3 prom inh,TWEAK-Fn14 inh
O=C(Nc1cccc(S(=O)(=O)N2CCCCC2)c1)c1ccc2c(=O)n3c(nc2c1)CCCCC3,55.1*,6.1,-5.7,6.0,89.9*,71.3*
NC(=O)c1nc(-c2ccco2)nc2c1[nH]c(=O)n2-c1ccc(Cl)c(Cl)c1,-1.6,-12.4,16.6,3.2,80.0*,-2.9
COc1ccc(C2c3[nH]c4ccccc4c3CCN2Cc2cccn2-c2ncccn2)cc1C (stereo not drawn),71.2*,22.3,-107.8,-10.8,-78.5,56.3*
COc1cc(OC)c(N(C)S(=O)(=O)c2cccc(C(=O)OCC(=O)c3c[nH]c4ccccc34)c2)cc1Cl,44.8,15.4,23.2,-23.4,39.3,96.1*
NC(c1csc(NC(=O)Nc2ccccc2Cl)n1)C1CCCCC1 (stereo not drawn),-12.0,13.8,-18.4,-12.7,94.9*,-20.7
Cc1ccc2oc(-c3cccc(NC(=S)NC(=O)/C=C/c4ccco4)c3)nc2c1,77.0*,16.8,-22.8,-13.4,-84.4,90.4*
CC(C)C[C@H]1CNC(=S)N1CC1CCCN1C[C@H](Cc1ccccc1)N1C[C@H](Cc2ccc(O)cc2)N(CC2CCCCC2)C1=S (stereo partly drawn),1.0,33.3,-5.2,-12.3,59.0*,22.9
Cc1cc(C(=O)CSc2nnc(-c3ccc4c(c3)OCO4)o2)c(C)n1-c1ccc(F)cc1,13.2,12.3,21.7,-3.7,-1.7,64.6*
COc1ccccc1N1CCN(C(=O)c2ccc3nc(-c4ccco4)c(-c4ccco4)nc3c2)CC1,4.5,17.2,-0.5,-35.8,51.7*,44.2
CCc1ccc(CN(C)C(=O)CCc2nc3ccccc3n(-c3ccc(OC)cc3)c2=O)cc1,53.6*,24.3,16.5,-8.3,57.0*,51.8*
O=S(=O)(c1ccccc1)c1nnn2c1nc(NC1CCN(Cc3ccccc3)CC1)c1cc(Cl)ccc12,8.0,-12.0,15.2,-6.6,55.5*,1.1
COC(=O)c1ccc(CNC(=O)Cn2cnc3c(OCc4ccccc4)ncnc32)cc1,-9.2,-25.4,-6.0,2.4,83.8*,-26.6
COc1ccc(CNC(=O)CC[C@H]2O[C@@H](n3cc(C)c(=O)[nH]c3=O)C[C@@H]2O)cc1,-14.7,1.9,9.7,11.1,-1.6,1.3
N=c1n(CC(=O)c2cccc([N+](=O)[O-])c2)c2ccccc2n1Cc1ccccc1,-3.8,14.4,4.5,-16.0,58.1*,-9.2
O=C(CCl)Nc1cccc(S(=O)(=O)NC2=NCCCCC2)c1,4.2,-6.9,35.4,-18.2,51.1*,-0.1
CN1CCC2(CC1)Nc1nc(SCc3ccc(Cl)cc3)nn1C1=C2CN(C)CC1,-2.5,15.8,26.2,-0.2,52.0*,-39.8
Cc1ccc(-c2nnc(N3CCCCC3)c3ccccc23)cc1S(=O)(=O)N(C)C,16.4,9.8,16.1,0.4,29.2,18.4
CCN(CC)CCCNC(=O)c1[nH]c2ccccc2c1Sc1ccc(Cl)cc1,6.9,8.6,23.2,-25.4,65.4*,-8.2
Cc1ccc2c(c1)C1(OCCCO1)C(=O)N2CC#N,10.0,-13.4,23.7,-3.6,21.1,8.4
N/C(=N\S(=O)(=O)c1cc(C(F)(F)F)cc(C(F)(F)F)c1)c1ccc(Cl)cc1,59.5*,8.0,13.2,-7.4,33.3,17.4
Cc1ccc(-c2nc(CSCC(=O)N3CCCC3)c(C)o2)cc1,0.5,-0.4,-38.3,14.1,-15.8,4.4
COc1ccc(C(=O)Nc2cccc3cccnc23)cc1OC,-38.9,-31.3,-203.3,4.3,-89.6,-0.5
Fc1cccc(F)c1/C=N/Nc1ccccn1,-75.9,-35.1,-196.7,-0.3,-227.8,-8.2
CCSc1nc(-c2ccc(OC)cc2)cc(-c2ccccc2)c1C#N,-53.8,21.4,1.4,-5.2,21.8,-12.1
COc1cc2c(cc1OC)[C@@H](NC(=O)CCc1ccccc1)[C@H](O)C2,4.0,2.1,-7.1,9.1,-13.1,4.7
SMILES,TROY signal inh,CF NFkB inh,HIF-2a block,KKLEB tox,Peg3 prom inh,TWEAK-Fn14 inh
CSc1cccc(NC(=O)Nc2nc3c(C)cccc3s2)c1,-1.9,3.4,-145.8,-3.0,-57.9,-12.9
Cc1ccc(-n2nnc(-c3nccs3)n2)cc1,65.7*,-1.7,51.1*,-52.3*,48.4,94.4*
CCC(=O)N1CCc2cc(S(=O)(=O)CCC(=O)NCCc3ccccc3)ccc21,7.9,-2.2,20.6,11.9,7.2,-10.1
COc1ccc(CNc2ccc3c(c2)CCC3)cc1Br,48.4,-4.1,-115.0,0.4,-110.3,56.9*
CCN(CC(=O)Nc1c(F)cccc1F)C(=O)c1ccc(=O)n(C)n1,15.6,22.2,7.3,-5.1,-8.0,8.6
CN(C)c1ccc(C=Nc2ccccc2C(N)=O)cc1,-49.1,-3.3,6.3,-41.4,63.2*,-2.3
COc1ccc(C(=O)/C=C/c2ccccc2)c(O)c1,-64.5,-32.6,-148.1,-13.2,-97.6,20.6
CCOc1ccccc1N(C(=O)c1snc(C(N)=O)c1N)C(C(=O)NCc1ccccc1)c1ccc(O)cc1 (stereo not drawn),0.7,12.9,31.9,3.9,30.4,85.5*
COc1ccc(CN=C(C)c2c(C(F)(F)F)[nH]n(-c3nc4ccccc4s3)c2=O)cc1,-34.3,21.7,-83.3,-42.8,-258.0,58.3*
CCNc1nc(NC(C)C)nc(N(C#N)C(C)C(=O)N(C)C)n1 (stereo not drawn),11.9,3.2,8.4,-5.1,11.9,-4.3
CC(C)(C)S(=O)N1Cc2cc(CO)ccc2[C@@H]1CCO (stereo partly drawn),-0.4,-30.5,7.2,17.8,-12.1,14.2
O=C(Nc1cnc2ccccn2c1=O)c1ccc(Cl)cc1Cl,72.7*,-7.4,-13.9,-1.0,45.7,81.8*
COc1nc(Cl)cn(-c2ccc(C)cc2)c1=O,-4.1,0.9,3.6,-6.7,-6.3,15.2
Oc1c(N=Nc2ccccn2)ccc2ccccc12,19.6,13.4,14.5,-10.3,-13.2,80.3*
COC(C[C@@H](O)[C@H](C)[C@@H](O)COCc1ccccc1)OC,-14.9,0.0,4.5,13.9,-3.3,10.9
Cc1ccc2nc(-c3ccc(F)cc3)c(CC3CCCCC3)n2c1,-73.1,nt,-126.7,nt,nt,19.0
COc1ccc(S(=O)(=O)N2CN3CCN(C3)C2)cc1,-28.0,-10.9,23.1,5.7,15.7,10.9
O=C(O)c1ccc(-n2cccc2/C=C2/NC(=O)N(c3cccc(Cl)c3)C2=O)cc1,-11.5,9.3,9.9,-3.2,10.5,10.3
CCCCNC(=O)c1nc(-c2cccnc2)oc1-c1ccc(OC(F)(F)F)cc1,nt,nt,-11.1,nt,nt,nt
COc1ccccc1CNc1ccc2c(c1)CCC2,47.2,-2.9,-46.8,-4.2,-64.6,65.5*
CCOC(=O)CN1C(=O)SC(CC(=O)Nc2nccs2)C1=O (stereo not drawn),nt,1.9,13.2,3.1,-7.1,67.5*

# Screens from PubChem.
